PubChem BioAssay (NCI)
Compounds without any hit were thinned out: in the full panel of roughly 83,000, 20% have a hit.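 96-well plates, one dose, 48 hours. Percent growth reported; active if below 10.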 Values without a mark were called inactive. The source made the active and inactive calls.

How the values were obtained:
Assay in all cases: NCI-60 one-dose screen, 48 h (100 = growth as untreated, 0 = no growth, -100 = all killed)
Details in all cases: 10 µM unless noted
T-47D breast = tested on: T-47D breast
BT-549 breast = tested on: BT-549 breast
MDA-MB-435 melanoma = tested on: MDA-MB-435 melanoma
SW-620 colon = tested on: SW-620 colon
MCF7 breast = tested on: MCF7 breast
HCT-116 colon = tested on: HCT-116 colon
HCC-2998 colon = tested on: HCC-2998 colon
KM12 colon = tested on: KM12 colon

| Compound | growth (T-47D breast) | growth (BT-549 breast) | growth (MDA-MB-435 melanoma) | growth (SW-620 colon) | growth (MCF7 breast) | growth (HCT-116 colon) | growth (HCC-2998 colon) | growth (KM12 colon) |
| --- | --- | --- | --- | --- | --- | --- | --- | --- |
| CCOC(=O)C(=CNc1cnc(Nc2ccc(N3CCOCC3)cc2)nc1Oc1ccc(OC)cc1)C(=O)OCC | 84.7% | 77.3% | 61.7% | 46.8% | 61.3% | 11.4% | 91.7% | 76.8% |
| O=c1c2ccccc2c(=O)c2c1sc1c(=O)c3ccc(O)cc3c(=O)c12 | -27.5% (active) | -92.6% (active) | -86.2% (active) | -71.1% (active) | -52.2% (active) | -29.2% (active) | -60.5% (active) | -31.5% (active) |
| NC(N)=NS(=O)(=O)c1ccc(NC2=C(I)C(=O)c3ncccc3C2=O)cc1 | 106% | 108% | 109% | 91.1% | 97.9% | 102% | 111% | 105% |
| Cc1ccc(C2CC(c3nc(-c4ccc(Cl)cc4)oc3C)=NN2C(=O)c2ccncc2)cc1 (configuration not stated) | 77.7% | 96% | 88.7% | 93.4% | 84.1% | 94.8% | 97.6% | 88.3% |
| COC(=O)c1c2c(n3ccccc13)C(=O)c1ccccc1C2=O | 73.4% | 68.1% | 84.6% | 40.9% | 42.5% | 27.9% | 88.3% | 49.7% |
| CN(CCC(=O)c1ccccc1)CCC(=O)c1ccccc1 | 113% | 79.7% | 102% | 99.8% | 70.2% | 93.3% | 93.3% | 98.7% |
| C=C(CNCCO)[C@@H]1CC[C@]2(CO)CC[C@]3(C)[C@H](CC[C@@H]4[C@@]5(C)CCC(N)C(C)(C)[C@@H]5CC[C@]43C)[C@@H]12 (some centres not stated) | -47.7% (active) | 65% | -44% (active) | 7.71% (active) | -29.9% (active) | 7.75% (active) | -37.2% (active) | 25.2% |
| O=C(O)c1ccc(-c2ccc(/C=N/Nc3nc(Nc4ccccc4)nc(N4CCCCC4)n3)o2)cc1 | 63.7% | -4.12% (active) | 83.2% | 86.6% | 80.1% | 57.8% | 74.7% | 61.7% |
| CCOC(=O)C(=Cc1ccc(-c2ccccc2)cc1)C(=O)OCC | 27.8% | 30.7% | 38.3% | 10.8% | 16.9% | -10.1% (active) | 76.2% | 36.6% |
| CN(C)CCCC1(c2ccc(F)cc2)OCc2cc(-c3cc4ccccc4s3)ccc21 (configuration not stated) | -2.98% (active) | 80.1% | -84.4% (active) | -70% (active) | -53.5% (active) | -80.6% (active) | -78.4% (active) | -72.1% (active) |
| CC1=C(C(=O)Nc2nc(-c3ccc(Cl)cc3)cs2)[C@H](c2ccc(O)cc2)NC(=O)N1 | 70.5% | 90.4% | 101% | 102% | 101% | 95.4% | 108% | 96.9% |
| CN(C)c1ccc(-c2nc(-c3ccccc3)c(-c3ccccc3)[nH]2)cc1 | 79.3% | 104% | 89.7% | 108% | 83.1% | 86.7% | 117% | 96.1% |
| O=C1/C=C/[C@@H](O)[C@@H]2C[C@@H](O)C[C@H]2/C=C/CCC[C@@H](O)CCO1 | 116% | 109% | 87.9% | 106% | 95.1% | 111% | 100% | 77.1% |
| COc1ccc2nc(Cl)c(/C=C3\CC(c4ccccc4)=NN(c4ccccc4)C3=O)cc2c1 | 73.1% | 43.3% | 90.3% | 88.7% | 82% | 54.1% | 85% | 90.3% |
| COc1ccc(/C=C/C(=O)c2cc(OC)c(OC)c(OC)c2)cc1OCC(=O)Nc1nc2ccc(OC(F)(F)F)cc2s1 | 24.3% | 25.7% | -51.3% (active) | 6.16% (active) | 4.06% (active) | -75.5% (active) | 90.6% | -14.3% (active) |
| CC(=O)c1sc2sc(C(C)=O)c(C)c2c1C | 89% | 105% | 102% | 102% | 73.1% | 83.1% | 102% | 107% |
| COc1ccc(C2CC(c3cc(OC)c(OC)c(OC)c3)=NO2)cc1OCCCCOc1cc2c(cc1OC)C(=O)N1CCC[C@H]1C=N2 (some centres not stated) | 11.4% | -71.4% (active) | -58.1% (active) | -21.9% (active) | 5.25% (active) | 8.33% (active) | -67.3% (active) | -22% (active) |
| CN1CCN(C(=O)[C@@]2(C)CC[C@]3(C)CC[C@]4(C)C(=CC[C@@H]5[C@@]6(C)CCC(=O)NC(C)(C)[C@@H]6CC[C@]54C)[C@@H]3C2)CC1 | 39.2% | 45.9% | 46.1% | 19.7% | 45% | 21.8% | 49% | 46.8% |
| O=C1C(Nc2ccccn2)=C(I)C(=O)c2ncccc21 | -42.5% (active) | -68.5% (active) | -82.2% (active) | -64.6% (active) | -58.7% (active) | -62.2% (active) | 53.1% | -26.1% (active) |
| CC(=O)O[C@H]1C[C@@H]2C(C)(C)C(=O)CC[C@@]2(C)c2ccc(C(C)C)cc21 | 102% | 101% | 100% | 104% | 107% | 105% | 107% | 97.7% |
| CCCCCCCC/C=C\CCCCCCCCOc1ccc(CC(=O)NCC[N+]2(C)CCOCC2)cc1 | 84.2% | 78.1% | 89.1% | 81.2% | 81.7% | 73.8% | 56.2% | 51.3% |
| COc1ccc(-c2nc3c(N)c(CO)cnc3s2)cc1 | 89.2% | 104% | 92.9% | 94.1% | 91% | 101% | 85.8% | 88.4% |
| O=C1/C(=C/c2ccccn2)NC(=S)N1c1ccccc1Cl | 44.1% | 83.8% | 67.4% | 37.9% | 32.9% | 12.2% | 85.9% | 67.4% |
| C/C(=N\O)c1ccc(NC(=O)CSc2nnc(-c3cc(-c4ccc(S(C)(=O)=O)cc4)nc4ccccc34)n2-c2ccccc2)cc1 | 63% | 88.2% | 93.5% | 97.4% | 85.6% | 83.7% | 105% | 81.9% |
| Nc1nc(NC(=O)Nc2ccc(C(=O)O)cc2)nn1-c1ccc(S(N)(=O)=O)cc1 | 102% | 91.3% | 98.2% | 87.7% | 98.7% | 95.4% | 107% | 89.6% |
| COc1ccc(N2CCN(C(=O)c3sc4nc(C)c(Br)c(C)c4c3N)CC2)cc1 | 79% | 88.2% | 98.7% | 104% | 81% | 99% | 97.1% | 94% |
| COC(=O)c1c2c(c(C)[n+]([O-])c1C)C(=O)C(NCc1cccc(Cl)c1)=CC2=O | 6% (active) | 49.3% | -68.5% (active) | 7.1% (active) | -36% (active) | 1.18% (active) | 15.3% | 17.7% |
| C=C1C(=O)O[C@H]2[C@H]1CC/C(COC(=O)c1ccc(C(=O)O)s1)=C\CC[C@@]1(C)O[C@@H]21 | 43% | 42.9% | 11.7% | 4.69% (active) | 13% | 11.4% | 61.6% | 55.6% |
| CC1CCN(C(=S)SCC(=O)NC(=O)c2ccccc2)CC1 | 84.7% | 106% | 106% | 105% | 95.7% | 109% | 115% | 97% |
